Assay outcomes deposited in PubChem by National Center for Advancing Translational Sciences (NCATS).
Hits are enriched below; roughly 1.7% of the tested compounds scored in any of these assays.
FBPA coupling cs = qHTS Assay for Inhibitors of Fructose-1,6-bisphosphate Aldolase from Giardia Lamblia: Coupling assay counterscreen | coupling enzyme system counterscreen, AmpLite Red fluorescence | activity change, negative = inhibition, % at 58.2 µM, hits read low | hit rate 0.67% among 290,000 | AID 2472, 2010; in the data active means activity change below about -30%
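Counterscreen of the coupled detection system alone, without aldolase: glyceraldehyde-3-phosphate coupling enzymes plus AmpLite Red readout. Compounds at 57.5 uM final, 10 min RT preincubation, 20 min RT reaction, fluorescence 525/598 nm.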
KCNH2 3.1 block = qHTS for Inhibitors of KCHN2 3.1: Mutant qHTS | U2OS KCNH2 3.1, thallium flux FluxOr; active compounds read low | activity change, % (tested at about 1.8 µM) | hit rate 0.95% among 340,000 | AID 720553, 2013;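 active means maximum activity change below -70%; inconclusive means maximum activity change from -70% to -50%; inactive means maximum activity change above -50%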;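 further: thallium influx rate constant from kinetic fluorescence after stimulation buffer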
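Thallium flux read-out: FluxOr dye with Red40 quencher in HBSS/HEPES, 45 min at RT. Rate constants from kinetic reads were normalized to positive and negative DMSO controls. Cells: U2OS virally expressing the 3.1 isoform.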
hERG WT inh = qHTS for Inhibitors of KCHN2 3.1: Wildtype qHTS | Voltage-gated inwardly rectifying potassium channel KCNH2 (Homo sapiens), Q12809 | U2OS, BacMam KCNH2, thallium flux FluxOr; active compounds read low | activity change, % at 1.84 µM | hit rate 0.37% among 340,000 | AID 720551, 2013;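 active means maximum activity change below -70%; inconclusive means maximum activity change between -70% and -50%; inactive means maximum activity change above -50%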
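U2OS cells were transduced with wild-type KCNH2 virus (2.03 x 10^8 / mL) for 4 h at room temperature, then cultured overnight at 37 C. Thallium flux was read with FluxOr dye. Rate constants were normalized to DMSO controls.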
Giardia kill = Small Molecules that selectively kill Giardia lamblia: qHTS | Giardia lamblia trophozoite viability | activity change, % at 7.66 µM, hits read low | hit rate 0.15% among 340,000 | AID 540267, 2011; in the data active means activity change below about -80%; inconclusive means between about -30% and that limit;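 further: parasites exposed to compound for two days anaerobically before the ATP read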
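Killing of trophozoites was scored by loss of ATP luminescence after a 48 hrs anaerobic exposure to compounds at 37 deg C, using 100 cells per well.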
USP1-UAF1 inh = Inhibitors of USP1/UAF1: Primary Screen | Ubiquitin carboxyl-terminal hydrolase 1 (Homo sapiens), O94782 | recombinant USP1/UAF1, Ub-Rhodamine cleavage fluorescence | Potency, µM (top dose mostly 57.1 µM), usual class: inhibitors | hit rate 0.23% among 390,000; active means well fitted inhibition curve with a large enough effect; inconclusive means small, poorly fitted or top-dose-only effect; inactive means no such curve, though single readings can be large or run the other way; further: nearly all actives have a fitted effect of over 60% in size
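USP1/UAF1 complex at 1 nM was preincubated with compound for 15 min at room temperature, then Ub-Rho substrate (150nM final) was added. Fluorescence (480/540 nm) was read kinetically, 6 reads every 60 seconds.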
A number is an active result; - = inactive; ? = inconclusive; . = not tested or not shown.

SMILES	FBPA coupling cs	KCNH2 3.1 block	hERG WT inh	Giardia kill	USP1-UAF1 inh
N#Cc1ccccc1OCC(=O)NC1CCCCCC1	.	-	-	.	-
CCCN1CNc2c(c(=O)[nH]c(=O)n2CCc2ccc(OC)c(OC)c2)C1	.	.	.	-	.
Cc1ccc(S(=O)(=O)N2CCC(C(=O)NNC(=O)c3ccccc3)CC2)cc1	-	-115	-	-	-
CCN1CCCC1CN(Cc1cc2ccc(C)cc2[nH]c1=O)C(=S)Nc1ccc(F)cc1 (configuration not stated)	-	-84.9	-71.3	-	-
Cc1cc(C)cc(N(CC(=O)Nc2ccc(Br)cc2)S(=O)(=O)c2c(C)[nH]c(=O)[nH]c2=O)c1	.	-109	-	-	-
Cc1ccc(N2C(=O)C3CCC(C)(C2=O)C3(C)C)cc1 (configuration not stated)	-	-77	-	-	-
COc1ccc(N2C(=O)CN=C2Nc2nc(C)cc(C)n2)cc1OC	-	-148.5	-	-	-
NC(=O)C1(NC2CCCCC2)CCN(Cc2ccccc2)CC1	.	-	-	-	-
Cn1cc(C(=O)NCCc2ccc(Cl)cc2)c(=O)c2cc(S(=O)(=O)N3CCCCC3)ccc21	.	.	.	.	-
CCOC(=O)CC(=O)CSc1nc2ccc(C)cc2cc1C#N	-	-	-	-	28µM
COc1cccc(C2C(C(=O)Nc3ccc(C)cc3C)=C(C)Nc3c(C(=O)Nc4cccc(C)c4)cnn32)c1OC (configuration not stated)	.	.	.	.	-
Cc1ccc(CN2CCN(Cc3ccc(-n4cccn4)cc3C)CC2CCO)cc1 (configuration not stated)	-	-158	-91	-	-
CCc1ccc(-c2[nH]c3c(c2-c2sc(C)c(C(=O)OC)c2O)c(=O)[nH]c(=O)n3C)cc1	.	.	.	.	-
C[C@@H]1C(=O)CC2C(C)(C)CCC[C@]2(C)[C@@]1(O)CCc1ccoc1 (some centres not stated)	-	.	.	.	.
COc1ccc(C(=O)NC2CC2)cc1OC1CCN(Cc2ccc(Cl)cc2)CC1	.	.	-128	-	-
C1=C(c2ccc(-c3ccccc3)cc2)Nc2ncnn2C1c1ccco1 (configuration not stated)	-	-	-	-	14.1µM
Cc1cccc2c3c(ccc12)C1=C(C(=O)C3=O)[C@@H](C)CO1	-41.6	.	.	.	.
CN(C)CCN(C(=O)/C=C/c1cccs1)c1nc2ccc(Br)cc2s1	-	-73	-	-	-
COc1ccc2nc(N3CCCCC3)c(/C=C3\SC(=S)NC3=O)cc2c1	-	-	-	-	?
O=C(Nc1nc2ccccc2s1)c1cccc(S(=O)(=O)N2CCc3ccccc32)c1	-	-	-	-	-
O=C(Oc1ccc(OC(=O)N2CCOCC2)cc1)c1ccccc1	-	-	-152	-	-
O=C(CN1CCN(Cc2ccccc2)CC1)Nc1ccccc1-c1ccccc1	-	-	-74	-	-
CC(C)CCC(CCNCc1ccccn1)c1ccc(Cl)cc1 (configuration not stated)	-	-91	-	-	-
COC1=C(N)C(=O)c2nc(-c3nc(C(=O)O)c(C)c(-c4ccc(OC)c(OC)c4O)c3N)ccc2C1=O	-63.7	-	-	?	11.2µM
CCCCNS(=O)(=O)c1ccc2nc(-c3cccnc3)cc(C(=O)NCCCOC(C)C)c2c1	.	.	.	.	-
SMILES	FBPA coupling cs	KCNH2 3.1 block	hERG WT inh	Giardia kill	USP1-UAF1 inh
Cc1cccc(N2CCN(C(=O)c3ccc(NC(=O)c4nsc5ccccc45)cc3)CC2)c1C	.	.	.	.	-
CCc1cc2c(=O)n(Cc3ccco3)c(SCC(=O)N(C)C3CCS(=O)(=O)C3)nc2s1 (configuration not stated)	-	-111	-90	-	-
Cc1[nH][nH]c(=O)c1C(c1c(C)[nH][nH]c1=O)c1cn(Cc2ccccc2Cl)c2ccccc12	-43	-	-	-	28µM
COc1ccc(NC(=O)c2ccc([N+](=O)[O-])o2)cc1	-	-	-	-94.9	-
O=S(=O)(O)c1ccc(O)c2cc(Nc3ccccc3)ccc12	.	-	-	-	13µM
O=C(c1ccc([N+](=O)[O-])o1)N1CCc2ccccc2C1	-	-	-	-86.0	-
COC(=O)CN1C(=O)S/C(=C/c2ccc(N3CCCCC3)o2)C1=O	-43	-	-	-	28µM
CCOC(=O)c1cc(-c2ccccc2)n(-c2cccc(C(=O)Nc3ccc(OC)cc3)c2)c1C	.	.	.	.	-
